{"source": "ChEMBL document CHEMBL3988442", "about": "“University of Dundee, Small-Polar-MMV Screening Library” (2021)", "note": "The campaign covered roughly 53,000 compounds. About 900 (1.7%) showed an effect of 50% or more. The entries come from a sample that favours strong results as a whole."}
{"system": "Mycobacterium tuberculosis", "test": "Cornell - Phenotypic assay to identify agents that inhibit growth of Mycobacterium tuberculosis", "assay_type": "functional", "parameters": "scale not given: direction of the effect not stated beside the values", "details": "10 mM as filed; unlikely as a test dose", "units": {"Percent Effect": "%"}}
{"smiles": "Cc1ccc(N(C)[C@@H]2CC[C@@H]3CN(C(=O)C4CCOCC4)C[C@@H]32)nn1", "Percent Effect": -1.727}
{"smiles": "O=C1CCCN1c1cccc(N2CCC(NCCc3cscn3)CC2)c1", "Percent Effect": 24.64}
{"smiles": "COc1ccc(CNC(Cc2ccsc2)c2ccc(C)cn2)cc1OC.Cl", "note": "(centres undefined)", "Percent Effect": 26.36}
{"smiles": "CCN(CCn1c(=O)oc2ccccc21)CC1CCOCC1", "Percent Effect": 48}
{"smiles": "CC(C)c1ccc(CN[C@@H]2COC[C@H]2c2ccc(F)cc2)cc1", "Percent Effect": 38.02}
{"smiles": "Cc1ccc(C(=O)NCc2ccnc(C3CCCOC3)n2)s1", "note": "(centres undefined)", "Percent Effect": 2.557}
{"smiles": "CC(=O)N1CCCC1c1cccc(Oc2ccccc2F)n1", "note": "(centres undefined)", "Percent Effect": 16.34}
{"smiles": "CCCn1cc(-c2cc(-c3cnc(OC)nc3)c(C#N)c(N)n2)c(C)n1", "Percent Effect": 56.67}
{"smiles": "CN1CCOC(CNCc2cnc(C(C)(C)C)s2)C1", "note": "(centres undefined)", "Percent Effect": 18.35}
{"smiles": "COCc1cccc(NC(=O)N(C)Cc2ncc(C)c(OC)c2C)c1", "Percent Effect": -1.951}
{"smiles": "Nc1cc(-c2cccs2)nn(CC(=O)NCC2CCCCC2)c1=O", "Percent Effect": 91.2}
{"smiles": "CNC(=O)[C@@H]1CN(C(=O)C2CCC2)C[C@H]1c1ccnc(N2CCCC2)n1.Cl", "Percent Effect": 54.39}
{"smiles": "CN1CCCC1CCNC(=O)c1ccccc1-n1cc(CN)cn1", "note": "(centres undefined)", "Percent Effect": 7.916}
{"smiles": "Fc1cccc(Cl)c1CNCCOc1ccccn1", "Percent Effect": 41.65}
{"smiles": "CCCC(C#N)NC(=O)c1cc(Br)c2c(c1)OCCO2", "note": "(centres undefined)", "Percent Effect": 14.39}
{"smiles": "Cc1cc(C)c(C(=O)N2CCCC(C(=O)CCc3ccccc3)C2)cn1", "note": "(centres undefined)", "Percent Effect": 16}
{"smiles": "Cc1cccc(C2(O)CCN(Cc3ccccc3N3CCCC3)CC2)c1", "Percent Effect": 33.4}
{"smiles": "Cc1cc(C(N)=O)ccc1NC(=O)N1CCN(c2cccs2)CC1", "Percent Effect": 67.2}
{"smiles": "Cc1cc(NCc2ccc(CO)cc2)n2nc(C)cc2n1", "Percent Effect": -38.88}
{"smiles": "CN(C)[C@@H]1CN(Cc2ccccn2)C[C@H]1c1cn(C)c2ccccc12.Cl", "Percent Effect": 54.37}
{"smiles": "CS(=O)(=O)N1Cc2ccnn2CC(C(=O)NCc2cccnc2)C1.O=C(O)C(F)(F)F.O=C(O)C(F)(F)F", "note": "(centres undefined)", "Percent Effect": -34.93}
{"smiles": "O=C(NCc1cccnc1)C1=NN(c2ccccc2)C(=O)CN1", "Percent Effect": -12.05}
{"smiles": "O=C(NC(CO)CO)c1coc(COc2cccc(F)c2)n1", "Percent Effect": -12.31}
{"smiles": "COC1CCN(C(=O)c2c(Cl)c3ccccc3n2C)CC1", "Percent Effect": 49.28}
{"smiles": "CS(=O)(=O)N1CCCC(C(=O)Nc2cnn(Cc3ccc(Cl)cc3)c2)C1", "note": "(centres undefined)", "Percent Effect": 6.456}
{"smiles": "COc1c(CNCC(O)c2ccccc2F)c(C(C)C)nn1C", "note": "(centres undefined)", "Percent Effect": -39.06}
{"smiles": "CC(C)c1noc(CCNC(=O)N2CCN(c3cccs3)CC2)n1", "Percent Effect": 4.976}
{"smiles": "CSc1nc(O)c(Cc2ccccc2)c(=O)n1-c1ccccc1", "Percent Effect": 18.81}
{"smiles": "CCSc1nc2ccccc2c(=O)n1OCC(=O)OC", "Percent Effect": 74.42}
